# Test results: the supplement of paper PMC12669032
# A number with no mark means an inactive call.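 Rule for the calls: active = AUC reduced over 20% with Padj below 0.05 in at least 2 of 3 replicates; inactive = otherwise.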
# Assays:
# Test in all cases: growth AUC relative to DMSO control (median of replicates) (fraction); higher = more growth (less inhibition), active = hit call of the paper
# Details in all cases: 20 µM; 24 h
# [1] = system: Coprococcus comes
# Summary of the method: (§1)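 Gut bacterial monocultures were grown anaerobically at 37 °C in mGAM, starting at OD600 0.05, with 20 µM compound (1% DMSO) in round-bottom 96-well plates under pierced gas-permeable seals. OD600 was read hourly for 24 h. Area under the growth curve (minimum OD set to 0) was normalised to the plate median of DMSO controls, or to row and column medians on the industrial chemical plate. The value is the median of three biological replicates grown on separate days.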
# [2] = system: Escherichia coli ED1a
# Summary of the method: as §1
# [3] = system: Escherichia coli IAI1
# Summary of the method: as §1
# [4] = system: Eubacterium rectale
# Summary of the method: as §1
# [5] = system: Fusobacterium nucleatum subsp. animalis
# Summary of the method: as §1
# [6] = system: Lactobacillus gasseri
# Summary of the method: as §1
# [7] = system: Lactobacillus paracasei
# Summary of the method: as §1
# [8] = system: Odoribacter splanchnicus
# Summary of the method: as §1
# [9] = system: Parabacteroides distasonis
# Summary of the method: as §1
# [10] = system: Parabacteroides merdae
# Summary of the method: as §1
# [11] = system: Roseburia intestinalis
# Summary of the method: as §1
# [12] = system: Streptococcus salivarius
# Summary of the method: as §1
SMILES,growth AUC [1],growth AUC [2],growth AUC [3],growth AUC [4],growth AUC [5],growth AUC [6],growth AUC [7],growth AUC [8],growth AUC [9],growth AUC [10],growth AUC [11],growth AUC [12]
CCCCc1c(C)nc(N(C)C)[nH]c1=O,1,0.976,0.913,0.825,1.09,1,0.896,1.05,1.03,1.01,0.959,1.02
Cc1cc(C)nc(NC(=O)NS(=O)(=O)c2ccccc2C(=O)OC2COC2)n1,0.97,0.986,0.983,1.07,1.02,0.884,1.08,1.01,1.02,0.997,0.985,0.909
CCS(=O)(=O)Cc1ccccc1OC(=O)NC,0.996,1,1,1.07,1.03,0.958,1.02,1,0.98,0.983,0.964,0.927
CCC(C)(NC(=O)c1cc(Cl)c(C)c(Cl)c1)C(=O)CCl (stereo not given),0.945,1.01,0.995,0.892,0.906,0.942,1.02,0.914,0.643 (active),0.907,0.964,0.945
N#CN=C1SCCN1Cc1ccc(Cl)nc1,1.04,0.966,0.996,0.979,1.11,1.03,0.963,1.02,1.03,1.01,1.01,1.01
COP(=S)(OC)Oc1ccc([N+](=O)[O-])cc1,0.992,0.999,1,1.13,1.13,0.915,0.989,0.771,0.93,0.964,0.917,0.968
CC(C)(C)c1cc([N+](=O)[O-])cc([N+](=O)[O-])c1O,0.859,0.93,0.923,0.908,0.638,0.852,0.859,0.722,0.83,0.942,0.802,0.848
Nc1c(Cl)c(Cl)c(Cl)c(Cl)c1Cl,0.958,0.986,0.95,1.01,0.983,0.972,0.869,0.993,1.04,0.971,0.986,0.983
CCOP(=S)(OCC)Oc1cc(Cl)c(Br)cc1Cl,0.976,1.02,0.992,1.05,1.08,0.868,1,0.968,0.891,0.962,0.948,0.958
O=P(Oc1ccccc1)(Oc1ccccc1)Oc1ccccc1,0.937,1,0.993,0.977,0.828,0.943,0.958,1.01,0.594 (active),0.842,0.937,0.957
CCNc1nc(NCC)nc(SC)n1,0.99,1.02,0.99,1.02,1.06,1.13,1.08,0.88,1.01,1.04,1.08,0.978
COP(=S)(OC)Oc1ccc(C#N)cc1,1.04,1.04,1.02,1.11,1.04,1.03,1,1.02,1.07,1,1.06,0.959
CCCCC(O)(Cn1cncn1)c1ccc(Cl)cc1Cl (stereo not given),0.946,0.987,0.996,0.783 (active),1.04,0.952,0.936,0.894,1.01,0.931,1,0.991
CCN(Cc1ccc(Cl)nc1)/C(=C/[N+](=O)[O-])NC,0.959,1.04,0.987,0.948,0.928,0.966,0.992,0.95,1.04,0.989,1,1
c1cc2ccc3cccc4ccc(c1)c2c34,0.914,0.958,0.982,1.04,0.945,0.993,0.934,1,0.751 (active),0.976,0.977,0.927
CCOP(=S)(OCC)Oc1ccc2c(C)c(Cl)c(=O)oc2c1,1,1.02,1.01,1.11,1.01,0.991,0.998,1.01,0.748 (active),0.897,1.01,1
Cc1nc(N(C)C)nc(OC(=O)N(C)C)c1C,1.01,0.998,0.992,0.98,1,1.1,0.978,1.01,1.03,1.04,0.988,1
O=C(NC(=O)c1c(F)cccc1F)Nc1ccc(Cl)cc1,0.97,0.993,1,1.01,0.987,0.93,0.965,0.985,1.07,0.99,0.983,0.992
Nc1ccncc1,0.95,0.99,0.983,0.949,0.969,0.897,1,0.974,1.02,1.02,0.981,0.981
C[C@@H](Oc1ccc(Oc2ncc(C(F)(F)F)cc2Cl)cc1)C(=O)O,1,0.97,0.994,0.973,1.02,0.94,0.972,0.98,0.989,0.996,0.981,0.999
O=C(O)C(F)(F)C(F)(F)C(F)(F)C(F)(F)C(F)(F)C(F)(F)C(F)(F)C(F)(F)F,1.01,1.01,1.01,0.99,1,1,1.03,1.07,1.18,1.01,0.975,0.998
Clc1ccccc1Cl,1.02,0.971,0.994,0.972,0.975,0.948,1.02,0.95,0.996,1.01,0.968,1.07
C[N+]1(C)CCCCC1.[Cl-],1.07,1.03,0.992,1.2,1.09,0.976,1.02,0.941,1,1.04,0.975,0.99
CCN(CC)C(=S)[S-].O.O.O.[Na+],0.964,0.972,0.976,0.983,1.09,1.01,0.978,1,0.982,0.873,0.894,1.03
O=P(O)(O)CCCl,1.06,1.02,1.02,1.22,1.04,0.975,1.01,1.12,1.01,1,1.03,1.04
